PubChem BioAssay (NCI)
The panel holds about 83,000 compounds, 20% with a hit somewhere; the sample as a whole holds those more often.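 Each cell line was grown in a 96-well plate and treated with one concentration of compound for 48 hours. Values below 10 were considered active.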 Values without a mark were called inactive. The source made the active and inactive calls.

test system: KM12 colon; assay: NCI-60 one-dose screen, 48 h (100 = growth as untreated, 0 = no growth, -100 = all killed); details: 10 µM unless noted

Compound | growth
COc1cc(-c2nc(-c3nc4ccc(Cl)cc4[nH]3)cc3c2[nH]c2ccccc23)cc(OC)c1OC | 71%
Cc1c(C(N)=O)sc2c1c(=O)n(Cc1ccccc1)c1nnc(Nc3ccccc3)n21 | 93.6%
O=c1c2sc3ncccc3c2nnn1-c1ccccc1 | 106%
CCCCCCCC[C@@H](O)CC(=O)N[C@@H](CC(N)=O)C(=O)N[C@@H](CCC(N)=O)C(=O)N[C@@H](CC(=O)c1cc(C)cc(O)c1C(=O)c1c(O)cccc1O)CC(C)C | 1.64% (active)
COc1cc(/C(C#N)=C/c2ccc3c(c2OC)OCO3)cc2c1OCO2 | 17.4%
COc1ccc(Nc2[nH]n3c(=O)cc(C)nc3c2C(N)=O)c(OC)c1 | 101%
Fc1ccc(Nc2nc(NCCNc3ccnc4cc(Cl)ccc34)nc(N3CCOCC3)n2)cc1 | 78.6%
CN(C)c1oc(C2OC2c2ccccc2)nc1C#N (stereo not drawn) | 103%
